Compound activity: PubChem, National Center for Advancing Translational Sciences (NCATS)
JMJD2A Tudor = qHTS Assay for Inhibitors of JMJD2A-Tudor Domain. AID 504339, 2011. AlphaScreen JMJD2A-Tudor / H3K4me3 peptide binding. hit rate 4.4% among 390,000. Potency, µM (series often up to 114 µM), for the others: at the top dose activity change, negative = inhibition, usual class: inhibitors; also: potency is read from the fitted curve at half-maximal effect; % is scaled to controls: 0 for no effect and ±100 for the full control effect; nearly all actives have a fitted effect of over 50% in size
HP1b chromo inh = HTS for Inhibitors of HP1-beta Chromodomain Interactions with Methylated Histone Tails; AlphaScreen HP1-beta / biotin-H3K9me3 peptide binding; Potency, µM (highest dose often 114 µM), for the others: at the highest dose activity change, negative = inhibition, most hits filed as inhibitors; hit rate 0.56% among 390,000; AID 540317, 2011; also: potency is read from the fitted curve at half-maximal effect; nearly all actives have a fitted effect of over 70% in size
Target sequence (P83916 whole entry, looked up): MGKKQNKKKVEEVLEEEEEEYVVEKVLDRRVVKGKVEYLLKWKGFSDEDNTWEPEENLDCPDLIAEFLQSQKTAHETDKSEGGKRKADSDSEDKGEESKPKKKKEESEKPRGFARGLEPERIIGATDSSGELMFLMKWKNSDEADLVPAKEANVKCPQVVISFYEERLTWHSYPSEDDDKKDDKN
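AlphaScreen: HP1-beta (50 nM) preformed 30 min with biotin-H3(1-18)K9me3 peptide (50 nM) in PBS pH 7.4, 0.01% Tween-20. Compound added for 30 min at RT, then streptavidin donor/nickel chelate acceptor beads (10 ug/mL) for 30 min.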
BAZ2B block = qHTS Assay for Inhibitors of BAZ2B | Bromodomain adjacent to zinc finger domain protein 2B (Homo sapiens), Q9UIF8 | AlphaScreen BAZ2B-H3K14Ac peptide displacement | AID 504333, 2011 | hit rate 4.4% among 360,000 | Potency, µM (doses to about 114 µM), without a hit: at the highest dose activity change, negative = inhibition, actives largely listed as inhibitors; also: potency is read from the fitted curve at half-maximal effect; % is scaled to controls: 0 for no effect and ±100 for the full control effect; nearly all actives have a fitted effect of over 60% in size
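Multi-concentration screen (max 110 uM) measuring displacement of acetylated histone H3 peptide from BAZ2B by AlphaScreen, using 50 nM protein, 50 nM peptide and 10 ug/mL streptavidin donor plus Ni-chelate acceptor beads.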
CtBP-E1A inh = qHTS Assay for Inhibitors of the CtBP/E1A Interaction; CtBP / adenovirus E1A interaction (AlphaScreen); activity change, % (concentration not given with the values); hit rate 0.49% among 340,000; AlphaScreen GST-E1A/His-CtBP binding, 1536-well; active compounds read low; in the data active = activity change below about -65%; inconclusive = mostly about -30% to -63%; also: % is scaled to controls: 0 for no effect and ±100 for the full control effect
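GST-E1A and His-tagged CtBP (125 nM each as 5X stock) were preincubated with pin-transferred compound for 2 h at 37 °C in the dark, then glutathione donor and nickel acceptor beads were added for 1 h before AlphaScreen reading.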
G9a inh = qHTS Assay for Inhibitors of Histone Lysine Methyltransferase G9a | Histone-lysine N-methyltransferase EHMT2 (Homo sapiens), Q96KQ7 | G9a H3K9 monomethylation, AlphaScreen, 2 h | Potency, µM (titrated, usually from 102 µM), for the others: at the top dose activity, negative = inhibition, usual class: inhibitors | hit rate 8.8% among 350,000 | AID 504332, 2011; also: potency is read from the fitted curve at half-maximal effect; % is scaled to controls: 0 for no effect and ±100 for the full control effect; nearly all actives have a fitted effect of over 75% in size
Target sequence (Q96KQ7 913-1193 limits assumed): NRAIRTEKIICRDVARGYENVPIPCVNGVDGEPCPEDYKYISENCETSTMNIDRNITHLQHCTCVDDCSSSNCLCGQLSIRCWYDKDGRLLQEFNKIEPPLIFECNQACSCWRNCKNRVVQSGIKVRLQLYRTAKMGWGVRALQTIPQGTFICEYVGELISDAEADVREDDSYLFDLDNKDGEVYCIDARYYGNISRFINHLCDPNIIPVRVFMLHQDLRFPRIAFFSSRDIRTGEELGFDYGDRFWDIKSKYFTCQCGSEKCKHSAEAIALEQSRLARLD
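AlphaScreen read-out: biotin-H3K9 peptide (500 nM) methylation by 20 nM enzyme with 20 uM SAM, 2 h at room temperature after 15 min compound preincubation; anti-monomethyl H3K9 antibody plus donor/acceptor beads, 10 min dark.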
Six1-Eya2 inh = qHTS Assay for Inhibitors of the Six1/Eya2 Interaction; AlphaScreen GST-Six1/His-Eya2 binding, biochemical; active compounds read low; Homeobox protein SIX1 (Homo sapiens) + Protein phosphatase EYA2 (Homo sapiens), …; hit rate 0.56% among 360,000; activity change, % (test concentration not listed); in the data active = activity change below about -65%; inconclusive = mostly about -30% to -63%; also: % is scaled to controls: 0 for no effect and ±100 for the full control effect
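AlphaScreen with GST-Six1 and His-Eya2 (5X mix: 250 nM and 500 nM), glutathione donor and nickel acceptor beads; buffer 50 mM Tris pH 8.0, 300 mM NaCl, 1 mM TCEP; 1 h at 37 C in the dark.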
Starred values were filed as active, the others as inactive; ? = inconclusive; nt = no result given; [ ] = another dose, or the depositor's remark. This is a sample that favours compounds with a hit; in the whole collection about 10% have one here. Unless noted, calls follow the shape of the dose curve; as a rule, active = well fitted inhibition curve with a large enough effect; inconclusive = small, poorly fitted or top-dose-only effect; inactive = no such curve, though single readings can be large or run the other way.

SMILES	JMJD2A Tudor	HP1b chromo inh	BAZ2B block	CtBP-E1A inh	G9a inh	Six1-Eya2 inh
Cc1cc(C(=O)N/N=C\c2cc(C(C)(C)C)c(O)c(C(C)(C)C)c2)n[nH]1	?	-17.4%	-11.4%	-1.7	39.8µM*	9.7
Cc1cccc(-n2nnnc2SCC(=O)NC2CCCC2)c1	-2.1%	0.9%	nt	-0.2	nt	-2.2
COc1cc(Br)cc(/C=N/N(CCO)C2=NS(=O)(=O)c3ccccc32)c1OC	-13.4%	2.8%	-17.8%	?	-0.6%	-29.5
Cc1ccc(CCNC(=O)Cn2c(-c3cccs3)cc3ccccc32)cc1	-1.0%	27.6%	0.6%	nt	-5.1%[59 µM]	nt
Oc1c(Br)cc(Br)cc1-c1nc2ccccc2s1	5.6%	30.2%	-1.2%	nt	-48.0%[59 µM]	nt
CCOc1ccc(NC(=O)CCNS(=O)(=O)c2ccc3c(c2)CC(C)N3C(C)=O)cc1 (stereo not given)	25.1µM*	15.3%	-13.8%	0.8	9.0%[59 µM]	0.2
CCc1cccc(C)c1NC(=O)c1cccc(C(=O)Nc2c(C)cccc2CC)c1	-13.7%	-5.9%	-0.6%	nt	-1.3%[59 µM]	nt
O=C1NC[C@H](CCCCN2CCN(CCc3ccc(O)cc3)C(=O)C2=O)N(CCc2ccc(O)cc2)C1=O	nt	nt	nt	0.5	nt	-5.4
CCOc1ccc(C(=O)NCC(=O)OCC(=O)c2ccc3c(c2)-c2ccccc2C3)cc1	-4.5%	55.4%	12.9%	-8.2	70.8µM*	-0.4
COc1ccccc1N1CCN(S(=O)(=O)c2cccc3nsnc23)CC1	?	-22.1%	?	-22.7	?	-21.2
Cc1ccc(CSCC2Nc3ccc(C(=O)N4CCN(c5cccc(C)c5)C(C)C4)cc3NC2=O)cc1 (stereo not given)	nt	nt	-30.4%[57.1 µM]	nt	7.08µM*	nt
CN(C)CCCN(C(=O)c1ccc(S(=O)(=O)N(C)C)cc1)c1nc2cc3c(cc2s1)OCO3	-26.4%	10.8%	?	-4.1	50.1µM*	-2.7
Cc1nn(-c2ccccc2)c(C)c1NS(=O)(=O)c1ccccc1	-16.4%	22.7%	6.4%	4.7	13.0%[59 µM]	2.5
O=C(NN=Cc1c(O)ccc2ccccc12)c1ccc2c(c1)OCO2	-15.9%	36.2%	nt	-21.5	nt	-8.2
CN(Cc1c(C(=O)N2CCc3ccccc3C2)nc2ccc(Cl)cn12)C(C1CC1)C1CC1	-23.2%	27.6%	-38.8%	nt	-49.0%	3.3
Cc1ccccc1NC(=S)N/N=C/C(C)c1ccccc1 (stereo not given)	?	40.4%	-26.2%	3.5	22.4µM*	-1.4
CC1CC(C)(C)NC(=S)N1CCCC(=O)NCCc1ccc(Cl)cc1 (stereo not given)	-8.8%	33.7%	-14.5%	5.1	-27.8%	-0.5
CC(=O)c1cccc(S(=O)(=O)Nc2ccc(N3CCOCC3)cc2)c1	-21.4%	-37.3%	-24.2%	-16.5	50.1µM*	2.8
Cc1ccc(-c2nnc(SCC(C)C)n2C)cc1	-10.7%	29.4%	-24.9%[57.1 µM]	4.4	22.6%	2.2
c1ccc(N=Nc2cn[nH]c2-c2ccco2)cc1	?	?	?	-26.2	?	-29.3
CN(C)S(=O)(=O)c1cccc(NC(=O)COC(=O)CNC(=O)c2ccccc2F)c1	-10.9%	24.9%	-0.7%	nt	6.8%	4.2
Cc1ccc(OCC(=O)N2CCN(S(=O)(=O)c3ccc(Cl)cc3)CC2)c([N+](=O)[O-])n1	-14.9%	11.5%	-5.6%	-1.0	39.8µM*	2.9
COc1ncc2nc(-c3cccs3)c(=O)n(C)c2n1	nt	nt	nt	nt	11.6%[0.501 µM]	nt
COc1ccc(Nc2cccc3ccccc23)cc1	56.2µM*	?	?	2.5	22.6%[2.33 µM]	-0.8
O=C(Oc1cccc(C(=S)N2CCOCC2)c1)c1ccccc1	-29.8%	?	-9.3%	-2.3	7.08µM*	-0.8
NC(=O)c1c(NC(=O)CN2CCOCC2)sc2c1CCC2	-15.1%	41.9%	nt	-3.2	25.1µM*	-12.2
